# PubChem BioAssay (NCATS)
# Values joined by “and” are separate entries in the source; they are usually repeats but may differ in a detail not shown here. Equal values may be shown once. Inconclusive results are not listed. A number with no mark means an inactive call. Active and inactive are the calls of the source. The call rests on the fitted dose curve; in most records, active means well fitted activation curve with a large enough effect; inconclusive means small, poorly fitted or top-dose-only effect; inactive means no such curve, though single readings can be large or run the other way.
# Target: Cellular tumor antigen p53 (Homo sapiens) (UniProt P04637)
# Assay: Primary qHTS for small molecule compounds that upregulate eGFP-tagged delta133p53alpha (in N-terminal) cells. (AID 2060322); further: nearly all actives have a fitted effect of over 75% in size;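 on activation: cells pre-induced with doxycycline then dosed without doxycycline; series mostly up to about 56 µM; 0% = DMSO vehicle and 100% = reference activator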
# Details: NCI-H358 eGFP-delta133p53alpha fluorescence, 24 h; activation: hits give high values
# Outline: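 NCI-H358 cells pre-induced 24 h with 10 ng/ml doxycycline for eGFP-delta133p53alpha, plated dox-free and exposed 24 h at 37C to titrated compounds. Fixed, Hoechst-stained; gated GFP peak intensity by laser scanning cytometry, normalized to DMSO (0%) and 57.5 uM 5-azacytidine (100%).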
# Potency means the concentration at half of the fitted maximal effect.
# Sequence of Cellular tumor antigen p53 (Homo sapiens) (P04637 whole entry, looked up): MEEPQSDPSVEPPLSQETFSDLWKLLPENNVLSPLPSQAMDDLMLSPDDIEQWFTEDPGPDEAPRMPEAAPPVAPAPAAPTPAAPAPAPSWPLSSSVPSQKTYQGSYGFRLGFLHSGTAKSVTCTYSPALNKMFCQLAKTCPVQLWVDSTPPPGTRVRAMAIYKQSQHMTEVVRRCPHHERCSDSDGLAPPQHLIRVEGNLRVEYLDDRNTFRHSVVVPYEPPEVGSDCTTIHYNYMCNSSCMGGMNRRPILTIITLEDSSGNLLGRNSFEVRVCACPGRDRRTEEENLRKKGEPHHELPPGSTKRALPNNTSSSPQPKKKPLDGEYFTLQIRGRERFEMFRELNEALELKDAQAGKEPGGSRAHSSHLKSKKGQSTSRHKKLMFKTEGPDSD
Compound,activation,Potency
CCN(CC)S(=O)(=O)c1ccc(C(=O)O)cc1,-11.7%,–
CN(C)CCOC1=Cc2ccccc2Sc2ccc(Cl)cc21,2.51%,–
CN(C)CCC=C1c2ccccc2COc2ccc(CC(=O)O)cc21,16.8%,–
CCCCCCn1c(=O)c2c(ncn2C)n(C)c1=O,-5.08%,–
CC[C@H](CC[C@@H](C)[C@H]1CC[C@H]2[C@@H]3CC=C4C[C@@H](O)CC[C@]4(C)[C@@H]3CC[C@]12C)C(C)C,-21.3%,–
NS(=O)(=O)c1cc2c(cc1C(F)(F)F)NCNS2(=O)=O,6.21%,–
Cc1ncc(CSSCc2cnc(C)c(O)c2CO)c(CO)c1O,-22%,–
CCn1cc(-c2cccc(C(F)(F)F)c2)c2sc(C(N)=NC3CCS(=O)(=O)CC3)cc2c1=O,12.3%,–
CO[C@H]1C[C@@H]2CC[C@@H](C)[C@@](O)(O2)C(=O)C(=O)N2CCCC[C@@H]2C(=O)O[C@H]([C@H](C)C[C@@H]2CC[C@H](OP(C)(C)=O)[C@H](OC)C2)CC(=O)[C@H](C)C=C(C)[C@@H](O)[C@@H](OC)C(=O)[C@H](C)C[C@H](C)C=CC=CC=C1C,24.8%,–
COc1ccc2nc(NC(=O)Nc3ccccc3)sc2c1,-19.8%,–
C/C(=C1\CCOC(=O)S1)N(C=O)Cc1cnc(C)nc1N,-5.86%,–
Cc1cccc(C=NNc2cc(N3CCOCC3)nc(OCCc3ccccn3)n2)c1,-13.3%,–
CC(=O)N1C[C@H](O)C[C@H]1C(=O)O,14.2%,–
CC[N+](CC)(CCNC(=O)C(=O)NCC[N+](CC)(CC)Cc1ccccc1Cl)Cc1ccccc1Cl,-9.6%,–
C[C@@]12CCC[C@H]1[C@@H]1CC[C@H]3C[C@@H](O)CC[C@]3(C)[C@H]1CC2,-12.6%,–
CN1CCN(c2c(F)cc3c(=O)c(C(=O)O)cn4c3c2OCN4C)CC1,-9.21%,–
Cc1cccc(C)c1NC(=O)c1ccccc1C(=O)O,28.5%,–
CC(C)NC[C@@H](O)COc1ccc(CC(N)=O)cc1,-20.9%,–
CN(C)CCN(Cc1ccc(Cl)cc1)c1ccccn1,1.96%,–
NS(=O)(=O)c1cc2c(cc1Cl)NC(CC1CCCC1)NS2(=O)=O (stereo not given),11.9%,–
COc1cc2nc(-c3cc(F)ccc3O)nc(N[C@@H]3CNC[C@@H]3C(C)(C)O)c2cc1OC,–,34.3 µM (active)
COC(=O)c1cc(S(N)(=O)=O)ccc1OC,-3.95%,–
C[C@@]12C(=O)OC(=O)[C@@]1(C)C1CCC2O1,–,9.68 µM (active)

Compound,activation,Potency
CN(C)CCN(Cc1ccsc1)c1ccccn1,-27.6%,–
COc1cc(N)c(Cl)cc1C(=O)NC1CCN(CCCOc2ccc(F)cc2)CC1OC (stereo not given),13%,–
Nc1ccc(O)c(C(=O)O)c1,-19.2%,–
NS(=O)(=O)c1ccc(NC(=O)CCC(=O)O)cc1,14.1%,–
COc1cc2c(cc1OC)C(=O)CC2,-2.82%,–
C/C=C/c1ccc(O)c(OC)c1,-0.837%,–
CC(=Cc1ccccc1)C=C1SC(=S)N(CC(=O)O)C1=O,-1.94%,–
CCCCCCOc1ccccc1C(N)=O,8.47%,–
C[C@@H]1CC[C@@]2(OC1)O[C@H]1C[C@H]3[C@@H]4CC[C@H]5C[C@@H](O)CC[C@]5(C)[C@H]4CC(=O)[C@]3(C)[C@H]1[C@@H]2C,-17.6%,–
CC(C)=CCC/C(C)=C/CC/C(C)=C/CCC(=O)OC/C=C(\C)CCC=C(C)C,0.565%,–
CCCCC(CC)COC(=O)c1ccc(N(C)C)cc1 (stereo not given),0.837%,–
Nc1ccc(S(=O)(=O)Nc2ccccc2)cc1,-15.9%,–
CCCCC1C(=O)N(c2ccccc2)N(c2ccc(O)cc2)C1=O (stereo not given),–,4.37 µM (active)
COC(=O)c1c(Cl)c(Cl)c(C(=O)OC)c(Cl)c1Cl,-11.7%,–
CC1CCc2cc(F)cc3c(=O)c(C(=O)O)cn1c23 (stereo not given),23.2%,–
Cc1cc(C=c2sc3nc4ccccc4n3c2=O)c(C)n1-c1ccccc1,-10.2%,–
C=C1[C@H](n2cnc3c(=O)[nH]c(N)nc32)C[C@H](O)[C@H]1CO,-20.5%,–
OC(CCN1CCCC1)(c1ccccc1)C1CCCCC1 (stereo not given),20.1%,–
Cc1ccsc1/C=C/C1=NCCCN1C,-2.51%,–
CC(=O)c1cc2ccccc2s1,6.21%,–
CC(=O)Oc1ccc(C2(c3ccc(OC(C)=O)cc3)C(=O)Nc3ccccc32)cc1,-31.1%,–
O=[N+]([O-])c1ccc(/C=N\O)o1,11.9%,–
O=C(NCCCN1CCOCC1)c1ccc(Cl)cc1,-23.2%,–

Compound,activation,Potency
NS(=O)(=O)c1ccc(Cl)c(S(N)(=O)=O)c1,-10%,–
CCC(CN)=C(c1ccccc1)c1ccccc1,-4.18%,–
O=C(N/N=C/c1ccccc1O)c1ccncc1,-12.6%,–
C#C[C@]1(O)CC[C@H]2[C@@H]3CCC4=CC(=O)CC[C@@H]4[C@H]3CC[C@@]21C,7.34%,–
COC(=O)/C=C(/C)N,8.47%,–
CC=CC(=O)N(CC)c1ccccc1C,-8.73%,–
CN(C(=O)C(Cl)Cl)c1ccc(OC(=O)c2ccco2)cc1,5.02%,–
NCCNCCNCCN,-9.6%,–
CC1(C)O[C@H]2C[C@@H]3[C@H]4CCC5=CC(=O)C=C[C@]5(C)[C@@]4(F)[C@@H](O)C[C@]3(C)[C@]2(C(=O)CO)O1,8.11%,–
C=CCN1C[C@H](C(=O)N(CCCN(C)C)C(=O)NCC)C[C@@H]2c3cccc4[nH]cc(c34)C[C@H]21,-8.37%,–
Cc1ccccc1C(C(=O)NC1CCCC1)N(C(=O)Cn1cnc2ccccc21)c1cccc(F)c1 (stereo not given),-4.95%,–
Cc1c(F)cc2c(=O)c(C(=O)O)cn3c2c1CCC3C (stereo not given),16.7%,–
C=C1C[C@@]2(O)O[C@@]3(C[C@H]2C(C)C)[C@H](C)CC[C@H]13,18.1%,–
CCN(CC)C(=O)C1CN2CCc3cc(OC)c(OC)cc3C2CC1OC(C)=O (stereo not given),-9.21%,–
Cc1cc(OI)c(C(C)C)cc1-c1cc(C(C)C)c(OI)cc1C,17.5%,–
CC(C)(C)[N+]([O-])=Cc1ccc(S(=O)(=O)O)cc1S(=O)(=O)O,-9.61%,–
Nc1nc(-c2ccccc2)c(Br)c(=O)[nH]1,-12.6%,–
C[C@]12C=CC(=O)C=C1[C@@H](F)C[C@@H]1[C@@H]2[C@@H](O)C[C@@]2(C)[C@H]1CC[C@]2(O)C(=O)CO,7.53%,–
COc1cccc2c1C(=O)c1c(O)c3c(c(O)c1C2=O)C[C@@](O)(C(=O)CO)C[C@@H]3O[C@H]1C[C@H](N)[C@H](O[C@@H]2CCCCO2)[C@H](C)O1,–,15.5 µM (active)
CC=CCC=CCCC(=O)[C@H]1O[C@@H]1C(N)=O,-3.35%,–
CC(C)(C)c1nnc(NS(=O)(=O)c2ccc(N)cc2)s1,-16.7%,–
C[N+]1(C)CCC(OC(=O)C(O)(c2ccccc2)C2CCCC2)C1 (stereo not given),7.34%,–
O=C1C(CCC(O)c2ccc(F)cc2)C(c2ccc(O)cc2)N1c1ccc(F)cc1 (stereo not given),-15.6%,–

Compound,activation,Potency
OC(CCN1CCCCC1)(c1ccccc1)c1ccccc1,1.69%,–
CCCC(=O)OC[C@@H](OC(=O)CCC)[C@@H](OC(=O)CCC)[C@H](Cn1c2nc(=O)[nH]c(=O)c-2nc2cc(C)c(C)cc21)OC(=O)CCC,-33.3%,–
CC(=O)OCC(=O)[C@@]12N=C(C)O[C@H]1C[C@H]1[C@@H]3CCC4=CC(=O)C=C[C@]4(C)[C@@H]3[C@@H](O)C[C@@]12C,-1.97%,–
N#CCC(=O)NN,15.9%,–
Cc1c(C(C)C)c(=O)n(-c2ccccc2)n1C,-13.4%,–
CCCCOC(=O)CC(CC(=O)OCCCC)(OC(C)=O)C(=O)OCCCC,-31.1%,–
COc1cccc(N(C)C(=S)Oc2ccc3c(c2)CCCC3)n1,25.4% and -4.03%,–
CC(C)=CCC1C(=O)N(c2ccccc2)N(c2ccccc2)C1=O,-15.3%,–
Cc1oc(-c2ccccc2)nc1CCC(=O)c1ccc(CC2SC(=O)NC2=O)cc1 (stereo not given),-3.95%,–
O=C1[C@H]2CCCC[C@H]2C(=O)N1CCCCN1CCN(c2nsc3ccccc23)CC1,10.7%,–
OCc1ccc(Cl)cc1Cl,-7.53%,–
CC=C(C(=CC)c1ccc(O)cc1)c1ccc(O)cc1,-4.09%,–
COc1ccc(CN(CCN(C)C)c2ncccn2)cc1,5.08%,–
NC(=O)NC1NC(=O)NC1=O (stereo not given),-17.5%,–
C[C@]12CC[C@H]3[C@@H](CCC4=CC(=O)CC[C@@]43C)[C@@H]1CC[C@@H]2C(=O)CO,-5.86%,–
CO[C@@]1(NC(=O)CSC[C@@H](N)C(=O)O)C(=O)N2C(C(=O)O)=C(CSc3nnnn3C)CS[C@@H]21,13.4%,–
CC(C)C(C)(C)C(C)(C)C(C)(C)S,5.08%,–
FC(F)(F)C(F)(F)C(F)(F)C(F)(F)C(F)(F)C(F)(F)C(F)(F)C(F)(F)Br,-14.1%,–
CCOC(=O)[C@H](CCc1ccccc1)N[C@@H](C)C(=O)N1Cc2ccccc2C[C@H]1C(=O)O,17.6%,–
Clc1ccccc1-c1nc(-c2ccncc2)no1,11.7%,–
O=C(O)CCc1nc2ccccc2[nH]1,0.565%,–
